The text below walks through data of PubChem BioAssay (EPA / NIEHS).

Each structure is given as a SMILES string. The source made the active and inactive calls. The calls were made as follows: active = hit-call score of the fitted dose curve at least 0.9, where 1 is the maximum; inactive = score below 0.9.

Read-out in assay [1]: Interferon-gamma inducible Protein 10 (IP10), CXCL10 (gene 3627)
As to the kind of experiment: BSK_hDFCGF_IP10: BioMAP Diversity Plus: hDFCGF Assay for Interferon-gamma inducible Protein 10 (IP10) Biomarker Activity (AID 2283053). The following applies: primary human foreskin fibroblasts; actives raise or lower the signal. In outline: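 Primary foreskin fibroblasts, human; 24 h compound exposure; IP-10 by ELISA; bidirectional fit vs DMSO.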

Read-out in assay [2]: Urokinase-type plasminogen activator receptor (uPAR), PLAUR (gene 5329)
Briefly: BSK_CASM3C_uPAR: BioMAP Diversity Plus: CASM3C Assay for Urokinase-type plasminogen activator receptor (uPAR) Biomarker Activity (AID 2283054).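 Also: cell-surface uPAR protein level quantified by ELISA.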 The following applies: primary human coronary artery smooth muscle cells; actives raise or lower the signal.

Read-out in assay [3]: Vascular cell adhesion molecule 1 (VCAM1), VCAM1 (gene 7412)
Briefly: BSK_CASM3C_VCAM1: BioMAP Diversity Plus: CASM3C Assay for Vascular cell adhesion molecule 1 (VCAM1) Biomarker Activity (AID 2283055).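 Also: VCAM-1 protein level quantified by ELISA on the cells.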 As to conditions: primary human coronary artery smooth muscle cells; actives raise or lower the signal.

Read-out in assay [4]: Collagen III, COL3A1 (gene 1281)
As to the kind of experiment: BSK_hDFCGF_CollagenIII: BioMAP Diversity Plus: hDFCGF Assay for Collagen III Biomarker Activity (AID 2283056). The following applies: primary human foreskin fibroblasts; actives raise or lower the signal. In outline:
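ELISA read-out of collagen III from human skin fibroblast cultures sampled 24 h post-dosing. Values were derived by bidirectional fitting relative to the DMSO vehicle control.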

Read-out in assay [5]: Epidermal growth factor receptor (EGFR), EGFR (gene 1956)
As to the kind of experiment: BSK_hDFCGF_EGFR: BioMAP Diversity Plus: hDFCGF Assay for Epidermal growth factor receptor (EGFR) Biomarker Activity (AID 2283057). As to conditions: primary human foreskin fibroblasts; actives raise or lower the signal. An outline of the steps: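 hDFCGF system, primary human foreskin fibroblasts; compound 24 h; EGFR measured by ELISA; DMSO = negative control/baseline; bidirectional fitting.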

Read-out in assay [6]: Interleukin-8 (IL8), CXCL8 (gene 3576)
Briefly: BSK_hDFCGF_IL8: BioMAP Diversity Plus: hDFCGF Assay for Interleukin-8 (IL8) Biomarker Activity (AID 2283058). As to conditions: primary human foreskin fibroblasts; actives raise or lower the signal. In outline: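 Cells used are human skin primary fibroblasts. Chemical is added, cultures run 24 h, then IL-8 is quantified by ELISA, and gain or loss versus DMSO control is fitted in both directions.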

Read-out in assay [7]: Macrophage colony-stimulating factor (MCSF), CSF1 (gene 1435)
Briefly: BSK_hDFCGF_MCSF: BioMAP Diversity Plus: hDFCGF Assay for Macrophage colony-stimulating factor (MCSF) Biomarker Activity (AID 2283060). As to conditions: primary human foreskin fibroblasts; actives raise or lower the signal. An outline of the steps:
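Primary human foreskin fibroblasts dosed with chemical; 24 h later, M-CSF quantified by ELISA; curves fitted in both directions vs DMSO negative control.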

The nature of assay [8]: BSK_hDFCGF_SRB: Viability Assessment in the BioMAP Diversity Plus: hDFCGF Assay (AID 2283061).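 Also: cells exposed to compound for 24 h before the read.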 The following applies: primary human foreskin fibroblasts. In outline: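 Readout is SRB absorbance at 560 nm, reflecting total protein in parallel cultures of human foreskin fibroblasts harvested 24 h after chemical dosing. Activity was fitted bidirectionally relative to DMSO.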

Read-out in assay [9]: TIMP metallopeptidase inhibitor 1 (TIMP1), TIMP1 (gene 7076)
Briefly: BSK_hDFCGF_TIMP1: BioMAP Diversity Plus: hDFCGF Assay for TIMP metallopeptidase inhibitor 1 (TIMP1) Biomarker Activity (AID 2283062). The following applies: primary human foreskin fibroblasts; actives raise or lower the signal. An outline of the steps:
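Human skin fibroblasts (primary), hDFCGF system; compound exposure 24 h; TIMP-1 by ELISA; bidirectional fit vs DMSO negative control; overt cytotoxicity by SRB in parallel wells.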

Read-out in assay [10]: Monokine induced gamma interferon (MIG), CXCL9 (gene 4283)
Briefly: BSK_hDFCGF_MIG: BioMAP Diversity Plus: hDFCGF Assay for Monokine induced gamma interferon (MIG) Biomarker Activity (AID 2283063). As to conditions: primary human foreskin fibroblasts; actives raise or lower the signal. An outline of the steps:
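Chemicals were added to primary human foreskin fibroblast cultures, which were sampled 24 h later. MIG levels were then quantified by ELISA and responses fitted in both directions relative to DMSO.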

Read-out in assay [11]: Matrix Metallopeptidase 1 (MMP1), MMP1 (gene 4312)
As to the kind of experiment: BSK_hDFCGF_MMP1: BioMAP Diversity Plus: hDFCGF Assay for Matrix Metallopeptidase 1 (MMP1) Biomarker Activity (AID 2283064). The following applies: primary human foreskin fibroblasts; actives raise or lower the signal. An outline of the steps:
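Primary human foreskin fibroblasts in the hDFCGF system were dosed with test chemical, and MMP1 was measured by ELISA 24 h later. Values come from bidirectional curve fitting against the DMSO baseline.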

Read-out in assay [12]: Plasminogen activator inhibitor-1 (PAI1), SERPINE1 (gene 5054)
Briefly: BSK_hDFCGF_PAI1: BioMAP Diversity Plus: hDFCGF Assay for Plasminogen activator inhibitor-1 (PAI1) Biomarker Activity (AID 2283066). As to conditions: primary human foreskin fibroblasts; actives raise or lower the signal. In outline:
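Primary dermal fibroblasts (human foreskin), hDFCGF system; compound 24 h; PAI-1 by ELISA; bidirectional fit vs DMSO control.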

Read-out in assay [13]: Intercellular Adhesion Molecule 1 (ICAM1), ICAM1 (gene 3383)
As to the kind of experiment: BSK_KF3CT_ICAM1: BioMAP Diversity Plus: KF3CT Assay for Intercellular Adhesion Molecule 1 (ICAM1) Biomarker Activity (AID 2283067). As to conditions: primary human keratinocytes with fibroblasts; actives raise or lower the signal. In outline:
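ICAM-1 levels are measured by ELISA 24 h after dosing a primary human co-culture of keratinocytes and foreskin fibroblasts. Activity in either direction is fitted relative to DMSO vehicle.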

Assay [14] in a line: BSK_KF3CT_SRB: Viability Assessment in the BioMAP Diversity Plus: KF3CT Assay (AID 2283069).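 Also: total protein by sulforhodamine B staining as a cytotoxicity measure; read 24 h after compound addition; fitted for both signal gain and loss against DMSO baseline.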 As to conditions: primary human keratinocytes with fibroblasts. In outline: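 Human primary keratinocyte plus foreskin fibroblast co-culture exposed to chemicals for 24 h. Total protein measured by 0.1% sulforhodamine B staining after 10% TCA fixation, read at 560 nm; bidirectional fitting versus DMSO baseline.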

Read-out in assay [15]: TIMP metallopeptidase inhibitor 2 (TIMP2), TIMP2 (gene 7077)
As to the kind of experiment: BSK_KF3CT_TIMP2: BioMAP Diversity Plus: KF3CT Assay for TIMP metallopeptidase inhibitor 2 (TIMP2) Biomarker Activity (AID 2283071). As to conditions: primary human keratinocytes with fibroblasts; actives raise or lower the signal. In outline:
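Cells: human keratinocytes co-cultured with foreskin fibroblasts. Treat with chemical, 24 h. Measure TIMP-2 by ELISA; fit curves bidirectionally vs DMSO baseline.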

Read-out in assay [16]: Tissue Factor, F3 (gene 2152)
As to the kind of experiment: BSK_CASM3C_TissueFactor: BioMAP Diversity Plus: CASM3C Assay for Tissue Factor Biomarker Activity (AID 2283052).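 Also: cell surface tissue factor protein level read by ELISA.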 The following applies: primary human coronary artery smooth muscle cells; actives raise or lower the signal.

Turning to `COC(=O)c1ccc(C(=O)OC)cc1`, the outcome in assay [1], in assay [2], in [3], in assay [4], in [5] and in assay [6] was inactive. Besides, the result in assay [7], in assay [8], in assay [9], in assay [10], in assay [11] and in assay [12] was inactive. Also, the result in assay [13], in [14] and in assay [15] was inactive.

For the compound `CCCCN(CCO)CCO`, the result in assay [16], in assay [1], in assay [2], in assay [3], in assay [4] and in assay [5] was inactive. Further, the outcome in [6], in [7], in assay [8], in assay [9], in assay [10] and in [11] was inactive. The outcome in assay [12], in assay [13], in assay [14] and in assay [15] was inactive.

By AC50 is commonly meant the midpoint of the concentration-response curve, whichever way the signal moves. As for `Nc1ccc(N)c([N+](=O)[O-])c1`, the AC50 in assay [16] was 0.037 µM (active). In addition, the result in assay [1], in assay [2], in assay [3], in assay [4], in [5] and in [6] was inactive. Further, the result in assay [7], in assay [8], in assay [9], in assay [10], in assay [11] and in assay [12] was inactive. Also, the outcome in assay [13], in assay [14] and in assay [15] was inactive.

`COc1ccccc1NC(=O)CC(C)=O`: the result in assay [16], in assay [1], in assay [2], in assay [3], in assay [4] and in assay [5] was inactive. In addition, the result in assay [6], in assay [7], in [8], in assay [9], in assay [10] and in assay [11] was inactive. In addition, the result in [12], in assay [13], in assay [14] and in assay [15] was inactive.

`CCCCCCCC1CCCC1=O` (stereo not given): the AC50 in assay [16] is 31.8 µM (active); in assay [2], 29.5 µM (active); in [3], 30.9 µM (active); in assay [13] it was 30.6 µM (active); in [14] it was 35.1 µM (active); in assay [15], 31.3 µM (active). Further, the outcome in assay [1], in assay [4], in assay [5], in assay [6], in assay [7] and in [8] was inactive. Further, the result in [9], in assay [10], in assay [11] and in [12] was inactive.

In the case of `CCCCCCCCCC(=O)OCC`, the AC50 was 30.4 µM (active) in assay [16]; 31.1 µM (active) in assay [2]; 31.1 µM (active) in assay [3]; 31.5 µM (active) in assay [4]; 30.2 µM (active) in assay [7]; 31.4 µM (active) in [12]. Besides, the outcome in assay [1], in assay [5], in assay [6], in assay [8], in assay [9] and in assay [10] was inactive. Further, the result in assay [11], in [13], in assay [14] and in [15] was inactive.
